The supplement of paper PMC4962491
± gives the standard deviation of the averaged measurements.

These compounds were tested on FaDu (assay: mitochondrial oxygen consumption rate normalised to cell number, Z score vs plate DMSO wells; higher = higher oxygen consumption (negative = OCR reduction)). Settings: 0.08 µM; treatment time 24 h; assay medium: 5 mM glucose, 5 mM pyruvate, 4 mM glutamine.
Description: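 Secondary screen: FaDu cells were incubated 24 h with the top 130 primary hits at 0.08, 0.4, 2 or 10 uM. Mitochondrial-specific OCR (basal minus antimycin A) was measured on a Seahorse XF96 in medium with 5 mM glucose, 5 mM pyruvate and 4 mM glutamine and normalised to Hoechst cell number. OCR score = (OCR - mean of plate DMSO wells) / SD of plate DMSO wells. Three repeats.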
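Further: compound exposure in DMEM (4 mM L-glutamine, 5 mM glucose), antimycin A injected at 2 µM after the basal reading and its residual OCR subtracted from basal.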

SMILES	mitochondrial oxygen consumption rate normalised
CCN(CC)CCCC(C)Nc1c2ccc(Cl)cc2nc2ccc(OC)cc12 (configuration not stated)	-0.58 ± 1.2
COc1cc(NS(C)(=O)=O)ccc1Nc1c2ccccc2nc2ccccc12	-0.738 ± 1.7
CC(COc1ccccc1)NC(C)C(O)c1ccc(O)cc1 (configuration not stated)	0.276 ± 1.4
CCCCC(CC)CN=C(N)N=C(N)NCCCCCCNC(N)=NC(N)=NCC(CC)CCCC (configuration not stated)	-1.69 ± 0.36
COc1ccc(C[C@H](N)C(=O)N[C@H]2[C@@H](O)[C@H](n3cnc4c(N(C)C)ncnc43)O[C@@H]2CO)cc1	-1.29 ± 1.7
CC[C@@]1(O)C(=O)OCc2c1cc1n(c2=O)Cc2cc3c(CN(C)C)c(O)ccc3nc2-1 [Topotecan]	-0.916 ± 1.4
O=c1cc[nH]c(=S)[nH]1	-0.646 ± 1.9
CCCCCCCCCCCCCCCC[N+](C)(C)C	0.46 ± 0.86
COc1cccc2c1C(=O)c1c(O)c3c(c(O)c1C2=O)C[C@@](O)(C(=O)CO)C[C@@H]3O[C@H]1C[C@H](N)[C@@H](O)[C@H](C)O1	-0.0709 ± 0.37
CC(C)NCC(O)COc1ccc(CC(N)=O)cc1 (configuration not stated)	0.23 ± 1.7
COc1ccc2cc3[n+](cc2c1OC)CCc1cc2c(cc1-3)OCO2	-0.246 ± 0.98
COc1cc([C@@H]2c3cc4c(cc3[C@@H](O[C@@H]3O[C@@H]5CO[C@@H](c6cccs6)O[C@H]5[C@H](O)[C@H]3O)[C@H]3COC(=O)[C@H]23)OCO4)cc(OC)c1O [Teniposide]	0.487 ± 1.3
CCN(CC)C(=O)c1cccnc1	0.606 ± 0.97
CC(C(O)c1ccc(O)cc1)N1CCC(Cc2ccccc2)CC1 (configuration not stated)	0.382 ± 1.5
CCOc1ccc2nc3cc(N)ccc3c(N)c2c1	-0.404 ± 1.3
CCCCCCCCCCCCC[N+](C)(C)Cc1ccccc1	-1.59 ± 1.3
CCc1c2c(nc3ccc(OC(=O)N4CCC(N5CCCCC5)CC4)cc13)-c1cc3c(c(=O)n1C2)COC(=O)[C@]3(O)CC	0.871 ± 0.77
COc1cc(O)c(C(=O)c2ccccc2)cc1S(=O)(=O)O	0.104 ± 1.6
C[C@]12CC[C@@H]3c4ccc(O)cc4CC[C@H]3[C@@H]1CC[C@@H]2OC(=O)CCC1CCCC1	0.0173 ± 1.4
CCN(CC)CCOC(=O)C(c1ccccc1)C1CCCCC1 (configuration not stated)	0.349 ± 1.2
CN(C)c1ccc(C(=C2C=CC(=[N+](C)C)C=C2)c2ccc(N(C)C)cc2)cc1	-0.504 ± 1.3
COc1cccc2c1C(=O)c1c(O)c3c(c(O)c1C2=O)C[C@@](O)(C(C)=O)C[C@@H]3O[C@H]1C[C@H](N)[C@H](O)[C@H](C)O1	1.45 ± 1.5
N=C(NCCCCCCNC(=N)NC(=N)Nc1ccc(Cl)cc1)NC(=N)Nc1ccc(Cl)cc1	0.00962 ± 0.9
Cc1c2oc3c(C)ccc(C(=O)N[C@@H]4C(=O)N[C@H](C(C)C)C(=O)N5CCC[C@H]5C(=O)N(C)CC(=O)N(C)[C@@H](C(C)C)C(=O)O[C@@H]4C)c3nc-2c(C(=O)N[C@@H]2C(=O)N[C@H](C(C)C)C(=O)N3CCC[C@H]3C(=O)N(C)CC(=O)N(C)[C@@H](C(C)C)C(=O)O[C@@H]2C)c(N)c1=O	-3.2 ± 1.3
Cc1cc(CC(C)CC(C)(C)C)n(O)c(=O)c1 (configuration not stated)	0.0907 ± 1.2
CCCCCCCCCc1ccc(OCCOCCOCCOCCOCCOCCOCCOCCOCCO)cc1	0.0515 ± 1

Same assay, conditions: 0.4 µM; treatment time 24 h; assay medium: 5 mM glucose, 5 mM pyruvate, 4 mM glutamine

SMILES	mitochondrial oxygen consumption rate normalised
CCN(CC)CCCC(C)Nc1c2ccc(Cl)cc2nc2ccc(OC)cc12 (configuration not stated)	0.524 ± 1.1
COc1cc(NS(C)(=O)=O)ccc1Nc1c2ccccc2nc2ccccc12	1.51 ± 1.1
CC(COc1ccccc1)NC(C)C(O)c1ccc(O)cc1 (configuration not stated)	1.57 ± 0.3
CCCCC(CC)CN=C(N)N=C(N)NCCCCCCNC(N)=NC(N)=NCC(CC)CCCC (configuration not stated)	1.12 ± 0.29
COc1ccc(C[C@H](N)C(=O)N[C@H]2[C@@H](O)[C@H](n3cnc4c(N(C)C)ncnc43)O[C@@H]2CO)cc1	-0.131 ± 0.75
CC[C@@]1(O)C(=O)OCc2c1cc1n(c2=O)Cc2cc3c(CN(C)C)c(O)ccc3nc2-1 [Topotecan]	0.308 ± 0.26
O=c1cc[nH]c(=S)[nH]1	1.11 ± 0.98
CCCCCCCCCCCCCCCC[N+](C)(C)C	-0.326 ± 1
COc1cccc2c1C(=O)c1c(O)c3c(c(O)c1C2=O)C[C@@](O)(C(=O)CO)C[C@@H]3O[C@H]1C[C@H](N)[C@@H](O)[C@H](C)O1	1.4 ± 1
CC(C)NCC(O)COc1ccc(CC(N)=O)cc1 (configuration not stated)	0.806 ± 0.77
COc1ccc2cc3[n+](cc2c1OC)CCc1cc2c(cc1-3)OCO2	-0.535 ± 0.76
COc1cc([C@@H]2c3cc4c(cc3[C@@H](O[C@@H]3O[C@@H]5CO[C@@H](c6cccs6)O[C@H]5[C@H](O)[C@H]3O)[C@H]3COC(=O)[C@H]23)OCO4)cc(OC)c1O [Teniposide]	0.0174 ± 0.54
CCN(CC)C(=O)c1cccnc1	-0.942 ± 0.098
CC(C(O)c1ccc(O)cc1)N1CCC(Cc2ccccc2)CC1 (configuration not stated)	0.565 ± 0.59
CCOc1ccc2nc3cc(N)ccc3c(N)c2c1	0.17 ± 0.56
CCCCCCCCCCCCC[N+](C)(C)Cc1ccccc1	-3.65 ± 1.3
CCc1c2c(nc3ccc(OC(=O)N4CCC(N5CCCCC5)CC4)cc13)-c1cc3c(c(=O)n1C2)COC(=O)[C@]3(O)CC	1.67 ± 1.4
COc1cc(O)c(C(=O)c2ccccc2)cc1S(=O)(=O)O	1.17 ± 0.81
C[C@]12CC[C@@H]3c4ccc(O)cc4CC[C@H]3[C@@H]1CC[C@@H]2OC(=O)CCC1CCCC1	0.582 ± 0.51
CCN(CC)CCOC(=O)C(c1ccccc1)C1CCCCC1 (configuration not stated)	1.06 ± 1
CN(C)c1ccc(C(=C2C=CC(=[N+](C)C)C=C2)c2ccc(N(C)C)cc2)cc1	-6.33 ± 1.1
COc1cccc2c1C(=O)c1c(O)c3c(c(O)c1C2=O)C[C@@](O)(C(C)=O)C[C@@H]3O[C@H]1C[C@H](N)[C@H](O)[C@H](C)O1	-2.21 ± 0.4
N=C(NCCCCCCNC(=N)NC(=N)Nc1ccc(Cl)cc1)NC(=N)Nc1ccc(Cl)cc1	1.64 ± 0.46
Cc1c2oc3c(C)ccc(C(=O)N[C@@H]4C(=O)N[C@H](C(C)C)C(=O)N5CCC[C@H]5C(=O)N(C)CC(=O)N(C)[C@@H](C(C)C)C(=O)O[C@@H]4C)c3nc-2c(C(=O)N[C@@H]2C(=O)N[C@H](C(C)C)C(=O)N3CCC[C@H]3C(=O)N(C)CC(=O)N(C)[C@@H](C(C)C)C(=O)O[C@@H]2C)c(N)c1=O	-7.48 ± 0.36
Cc1cc(CC(C)CC(C)(C)C)n(O)c(=O)c1 (configuration not stated)	0.402 ± 0.1
CCCCCCCCCc1ccc(OCCOCCOCCOCCOCCOCCOCCOCCOCCO)cc1	0.101 ± 0.62
